Results published in PubChem BioAssay.
Values joined by “and” are separate entries in the source; they are usually repeats but may differ in a detail not shown here. Equal entries are not always repeated. Results filed as inconclusive are left out. More than one record can exist for a structure, and the calls need not agree. Active and inactive are the calls of the source.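 How the source made its calls, unless noted: active means normalized viability below 100% at a tested concentration; inactive means the rest.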

Assays:
[1] = stimulators of nuclear beta-catenin in C2C12, primary screen, imaging, WNT3A-conditioned medium, mouse C2C12, NPC library (AID 1117326; in the data active means nuclear beta-catenin stimulation mostly above about 4.2%, no sharp cut-off; inactive means mostly below about 10%); conditions: stronger effect = higher value
[2] = stimulators of insulin release from INS-1E, primary screen, cell-based, 5 mM glucose, NPC library (AID 1117329;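 active means compound raises insulin release from rat beta cells at 5 mM glucose, no numeric limit stated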); conditions: rat INS-1E insulin secretion, at 10 µM, stronger effect = higher value
[3] = growth inhibition of GSK3B-pretreated HCT116 cells – cell-based, CellTiter-Glo, 0.2 to 20 µM (AID 1117336;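 active means compounds lowering colon cancer cell viability after pretreatment blocking the GSK3B kinase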); conditions: HCT116 viability after GSK3B inhibitor, at 20 µM, stronger effect = higher value
[4] = inhibition of endothelial tube formation, primary screen, imaging, VEGF stimulated, CD31 staining, tube area, NPC library (AID 1117340;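 active means compound that reduces growth-factor-driven endothelial tube area in a mixed cell culture, no cutoff stated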); conditions: VEGF-stimulated ADSC/ECFC co-culture, at 10 µM, stronger effect = higher value
[5] = glucagon-like peptide 1 release enhancers, primary assay, NCI-H716 cell line, NPC library (AID 1117341;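 active means compound raises GLP1 secretion from the human gut endocrine cells, with no numeric limit stated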); conditions: NCI-H716 cells, at 10 µM, stronger effect = higher value
[6] = HCT116 colon cancer cell growth inhibition, primary screen, CellTiter-Glo luminescence, NPC library (AID 1117342;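 active means compounds that lower survival of HCT116 colon cancer cells in the luminescence readout, no numeric limit stated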); conditions: at 20 µM (top of the series)
[7] = CellTiter-Glo luminescent readout of SW480 viability loss, NPC library primary (AID 1117343;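 active means compounds that lower viability of the colon cancer cells in the luminescence readout, with no numeric limit stated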); conditions: CellTiter-Glo luminescence; at 20 µM (top of the series) unless noted
[8] = decreased DLD-1 cellular survival, CellTiter-Glo luminescent readout, NPC compound collection, primary HTS (AID 1117346;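 active means compounds that lower survival of DLD-1 colon cancer cells in the luminescence readout, no cutoff given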); conditions: DLD-1 viability, CellTiter-Glo luminescence; at 20 µM (top of the series)
[9] = growth inhibition of DIPG glioma cells, dose response, cell-based, SU-DIPG-XVII, MIPE5.0, CellTiter-Glo, qHTS (AID 1347060; cut-off not given, nearly all actives have AC50 up to about 26 µM;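 on AC50: cells exposed to compound for 48 hours before viability readout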); conditions: SU-DIPG-XVII viability, CellTiter-Glo ATP luminescence
[10] = growth inhibition of DIPG glioma cells, dose response, cell-based, SU-DIPG-XIII, MIPE4.0, CellTiter-Glo, qHTS (AID 1347061; cut-off not given, nearly all actives have AC50 up to about 37 µM;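 further: cells exposed to compound for 48 hours before readout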); conditions: SU-DIPG-XIII viability, CellTiter-Glo ATP luminescence
[11] = growth inhibition of DIPG glioma cells, dose response, cell-based, JHH-DIPG-1, MIPE4.0, CellTiter-Glo, qHTS (AID 1347062; cut-off not given, nearly all actives have AC50 up to about 27 µM;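 on AC50: cells exposed to compound for two days before readout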); conditions: JHH-DIPG-1 viability, CellTiter-Glo ATP luminescence
[12] = SU-DIPG-XXV glioma cell viability, MIPE5.0 library, qHTS (AID 1347068; cut-off not given, nearly all actives have IC50 up to about 30 µM;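 on IC50: cells exposed to compound for 48 hours before viability readout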)
[13] = liver-stage malaria parasite growth inhibition, primary screen, cell-based, HepG2, luciferase luminescence, HepG2 viability (AID 624349; in the data active means parasite load remaining mostly below about 12%, no sharp cut-off; inactive means mostly above about 10%;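 further: 100% = mean of DMSO negative control wells on the same plate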); conditions: P. berghei liver stage in HepG2, luciferase luminescence, concentration not given here; parasite load remaining: stronger effect = lower value; viability: measured here: HepG2 viability without parasites
[14] = sensitizers of A549 cells to miR-34 induction, primary screen, imaging, A549 dox-inducible miR-34, nuclei and caspase counts (AID 1347080;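 active means compounds whose cell count with miR-34 switched on is under 0.7 times the count with it off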); conditions: A549 miR-34 inducible, Hoechst nuclei count, 48 h
[15] = survival rescue of mitochondrial mutant cells in low glucose, primary screen, MELAS cybrids, Rieske KO mouse fibroblasts, CellTiter-Glo (AID 1508586;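 active means mean z-score across replicates of 1.96 or higher in either the MELAS or the Rieske mutant cell line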;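 further: z relative to plate mean and SD of compound and empty wells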)
[16] = ovarian cancer cell viability with rucaparib, profiling panel, oncology-focused library, rucaparib conditional (AID 1508598); conditions: patient-derived ovarian cancer cells, CellTiter-Glo viability, 144 h, stronger effect = lower value
[17] = viability rescue of complex I mutant cybrids, primary screen, cell-based, galactose medium, ATP luminescence (AID 1645843;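 active means z-score of at least 1.8 in each of two replicates, scored against plate mean and spread of sample wells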;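 further: positive z means more ATP and so rescue of galactose-driven cybrid death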); conditions: complex I mutant cybrid cells, 72 h, stronger effect = higher value
[18] = stronger effect = lower value, cell number ratio, induced over uninduced
[19] = measured here: relative caspase fold change +Dox/-Dox
[20] = measured here: total cells with miR-34 induction, stronger effect = lower value
[21] = measured here: total cells without miR-34 induction
[22] = MELAS cybrid survival, CellTiter-Glo 48 h, stronger effect = higher value
[23] = Rieske KO mouse fibroblast survival, CellTiter-Glo 72 h

CCOC(=O)[C@H](CCc1ccccc1)N[C@H]1CS[C@H](c2cccs2)CN(CC(=O)O)C1=O
inactive: nuclear beta-catenin stimulation ([1]; at 10 µM) 0.9% | insulin secretion stimulation [2] 2% | viability decrease [3] -8.8% | tube area decrease [4] -13.9% | GLP1 secretion stimulation [5] 4.1% | inhibition of viability [6] -4.6% | viability decrease (inhibition) [7] -29% | viability decrease (inhibition) [8] 2.5% | outcome [9] | outcome [12]
active: AC50 [10] 14.8 µM | AC50 [11] 0.59 µM
-0.9%: nuclear beta-catenin stimulation ([1]; stimulation, at 2 µM)

CS(=O)(=O)CCNCc1ccc(-c2ccc3ncnc(Nc4ccc(OCc5cccc(F)c5)c(Cl)c4)c3c2)o1
1.01 and 1.28: fold change [14, 19]
2.46 (active) and -0.221 (inactive): z-score [15, 22]
101% (inactive) and 97.5% (active): viability ([16]; at 1.25 µM, OCI-P5x cells, with rucaparib 20 µM, 100% = cells with rucaparib alone)
102% (inactive) and 98.6% (active): viability ([16]; at 0.000305 µM, OCI-P5x cells, without rucaparib)
-0.2%: nuclear beta-catenin stimulation ([1]; stimulation, at 2 µM)
101%: viability [13]
116% (inactive) and 91.4% (active): viability ([16]; at 1.25 µM, OCI-C5x cells, with rucaparib 10 µM, 100% = cells with rucaparib alone)
inactive: parasite load remaining [13] 44.4% | nuclear beta-catenin stimulation ([1]; at 10 µM) 31.2% | insulin secretion stimulation [2] 1.35% | GLP1 secretion stimulation [5] 2.8% | fold change [14, 18] 0.964 and 0.914 | viability ([16]; at 0.000305 µM, OCI-C5x cells, with rucaparib 10 µM, 100% = cells with rucaparib alone) 113% and 103% | viability ([16]; at 0.000305 µM, OCI-C5x cells, without rucaparib) 123% and 111% | viability ([16]; at 0.00122 µM, OCI-C5x cells, with rucaparib 10 µM, 100% = cells with rucaparib alone) 107% and 123% | viability ([16]; at 0.00122 µM, OCI-C5x cells, without rucaparib) 123% and 115% | viability ([16]; at 0.00122 µM, OCI-P5x cells, without rucaparib) 104% and 107% | viability ([16]; at 0.00488 µM, OCI-C5x cells, with rucaparib 10 µM, 100% = cells with rucaparib alone) 111% and 106% | viability ([16]; at 0.00488 µM, OCI-C5x cells, without rucaparib) 131% and 122% | viability ([16]; at 0.00488 µM, OCI-P5x cells, without rucaparib) 105% and 108% | viability ([16]; at 0.0195 µM, OCI-C5x cells, with rucaparib 10 µM, 100% = cells with rucaparib alone) 109% and 107% | viability ([16]; at 0.0195 µM, OCI-C5x cells, without rucaparib) 128% and 109% | viability ([16]; at 0.0195 µM, OCI-P5x cells, without rucaparib) 105% and 111% | viability ([16]; at 0.0781 µM, OCI-C5x cells, with rucaparib 10 µM, 100% = cells with rucaparib alone) 113% and 110% | viability ([16]; at 0.0781 µM, OCI-C5x cells, without rucaparib) 126% and 113% | viability ([16]; at 0.0781 µM, OCI-P5x cells, with rucaparib 20 µM, 100% = cells with rucaparib alone) 103% and 104% | viability ([16]; at 0.0781 µM, OCI-P5x cells, without rucaparib) 111% | viability ([16]; at 0.313 µM, OCI-C5x cells, with rucaparib 10 µM, 100% = cells with rucaparib alone) 119% and 112% | viability ([16]; at 0.313 µM, OCI-C5x cells, without rucaparib) 134% and 112% | viability ([16]; at 0.313 µM, OCI-P5x cells, without rucaparib) 115% and 118% | viability ([16]; at 1.25 µM, OCI-C5x cells, without rucaparib) 126% | viability ([16]; at 1.25 µM, OCI-P5x cells, without rucaparib) 108% and 114% | viability ([16]; at 5 µM, OCI-C5x cells, without rucaparib) 134% and 128% | viability ([16]; at 5 µM, OCI-P5x cells, without rucaparib) 106% and 118% | z-score [17] -0.555
active: viability decrease [3] 106% | tube area decrease [4] 110% | inhibition of viability [6] 107% | viability decrease (inhibition) [7] 129% | viability decrease (inhibition) [8] 100% | AC50 [9] 18.6 µM | AC50 [10] 14.8 µM | AC50 [11] 18.7 µM | viability ([16]; at 0.000305 µM, OCI-P5x cells, with rucaparib 20 µM, 100% = cells with rucaparib alone) 95.1% and 93.3% | viability ([16]; at 0.00122 µM, OCI-P5x cells, with rucaparib 20 µM, 100% = cells with rucaparib alone) 96.9% and 99.7% | viability ([16]; at 0.00488 µM, OCI-P5x cells, with rucaparib 20 µM, 100% = cells with rucaparib alone) 95.5% and 98.8% | viability ([16]; at 0.313 µM, OCI-P5x cells, with rucaparib 20 µM, 100% = cells with rucaparib alone) 96.8% and 98.2% | viability ([16]; at 5 µM, OCI-P5x cells, with rucaparib 20 µM, 100% = cells with rucaparib alone) 95.6% and 97.1%
96.4% (active) and 103% (inactive): viability ([16]; at 0.0195 µM, OCI-P5x cells, with rucaparib 20 µM, 100% = cells with rucaparib alone)
3040 and 7890: cell count [14, 20]
0.803 and 1.5: z-score [15, 23]
100% (inactive) and 93.5% (active): viability ([16]; at 5 µM, OCI-C5x cells, with rucaparib 10 µM, 100% = cells with rucaparib alone)
3150 and 8630: cell count [14, 21]

COC(=O)C1=C(C)NC(C)=C(C(=O)OCCCN2CCC(c3ccccc3)(c3ccccc3)CC2)C1c1cccc([N+](=O)[O-])c1 (stereo not drawn)
inactive: parasite load remaining [13] 29% | nuclear beta-catenin stimulation ([1]; at 10 µM) -0.8% | insulin secretion stimulation [2] -1.1% | GLP1 secretion stimulation [5] -3.2% | outcome [10] | outcome [11] | fold change [14, 18] 1.31 and 0.96 | z-score [15, 22] -1.1 | z-score [17] -2.25
-0.158: z-score [15, 23]
380 and 6800: cell count [14, 21]
90.5%: viability [13]
9.4%: nuclear beta-catenin stimulation ([1]; stimulation, at 2 µM)
active: viability decrease [3] 110% | tube area decrease [4] 109% | inhibition of viability [6] 112% | viability decrease (inhibition) [7] 134% | viability decrease (inhibition) [8] 101% | AC50 [9] 10.5 µM | IC50 [12] 7.42 µM
498 and 6520: cell count [14, 20]
0.733 and 0.821: fold change [14, 19]
